D2 ag-1 = activates the human D2 dopamine receptor; hit rate 0.084% among 360,000; activation, % (concentration not given with the values); P14416; DiscoveRx PathHunter D2 beta-arrestin, luminescence, 90 min; 100% = 57 uM dopamine signal; AID 624465; in the data active = activation above about 40%; inconclusive = between about 15% and that limit
Target sequence (P14416 whole entry, looked up): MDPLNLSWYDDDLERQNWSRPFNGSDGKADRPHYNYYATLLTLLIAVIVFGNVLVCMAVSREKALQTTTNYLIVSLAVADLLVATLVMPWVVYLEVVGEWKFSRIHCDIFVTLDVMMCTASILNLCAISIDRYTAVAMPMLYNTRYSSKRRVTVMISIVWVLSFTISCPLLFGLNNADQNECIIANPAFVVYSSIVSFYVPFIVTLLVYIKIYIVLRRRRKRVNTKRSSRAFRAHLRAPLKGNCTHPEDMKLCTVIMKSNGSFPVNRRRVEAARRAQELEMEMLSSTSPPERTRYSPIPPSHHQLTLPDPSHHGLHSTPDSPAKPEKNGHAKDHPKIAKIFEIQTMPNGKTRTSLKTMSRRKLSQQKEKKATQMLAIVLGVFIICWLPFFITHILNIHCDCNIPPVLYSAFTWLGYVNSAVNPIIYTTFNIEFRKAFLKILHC
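DiscoveRx PathHunter D2 beta-arrestin cells (2,100/well) attached overnight, then compound-stimulated 90 min at 37 C in HBSS/10 mM HEPES/0.1% Tween-20 buffer; beta-galactosidase complementation read by luminescence after 1 h at ambient temperature. Dopamine 57 uM final (EC100) as control.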
D2 PAM-1 = positively modulates the human D2 dopamine receptor allosterically; P14416; HEK293 T-REx D2, calcium flux, EC20 dopamine potentiation; potentiation, % at 10 µM; hit rate 0.34% among 340,000; AID 485347;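 active = potentiation over 3 SD above the plate norm, cut at about 30% in these data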; note: 0% is about no effect
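Using a no-wash calcium dye in inducible, force-coupled HEK293 Trex cells expressing D2, we tracked fluorescence each second for 180 s after compound, then for 180 s after EC20 dopamine to detect augmented signalling.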
B2AR arrestin = agonists driving beta-arrestin recruitment to human beta2-adrenergic receptor; P07550; beta-arrestin recruitment to beta2AR, cell-based reporter; Potency, µM (titrated, usually from 46.1 µM), for the others: top-dose activation, usual class: activators; hit rate 0.02% among 330,000; AID 492947; active = well fitted activation curve with a large enough effect; inconclusive = small, poorly fitted or top-dose-only effect;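 note: potency is the fitted concentration of half-maximal effect; 0% = DMSO controls and full agonism = EC100 isoproterenol or metaproterenol; nearly all actives have a fitted effect of over 65% in size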
D2 PAM-2 = potentiates the human D2 dopamine receptor allosterically; P14416; DiscoveRx D2 beta-arrestin cells, luminescence, 90 min; 100% = 57 uM dopamine signal; potentiation, % (concentration not given with the values); hit rate 0.23% among 360,000; AID 624464; in the data active = potentiation above about 50%; inconclusive = mostly about 30% to 49%
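PathHunter D2 cells, attached overnight at 37 deg C, received compound in DMSO plus dopamine at EC20 (50 nM final) for 90 min at 37 deg C. Beta-arrestin recruitment was read as luminescence after 1 h with detection reagent at ambient temperature.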
D2 antag = D2 dopamine receptor (human) antagonism. P14416. HEK293 TREx D2 cells, calcium flux, dopamine EC80. AID 485344. hit rate 2% among 340,000. inhibition, % at 10 µM; in the data active = inhibition above about 30%; inactive = below that, where a call was filed; note: 0% is about no effect
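Measurement of antagonist activity uses fluorescent calcium dye in inducible HEK293 T-REx D2 cells: 10 s baseline, compound addition with 180 s read, EC80 dopamine addition with a further 180 s read.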
D2 ag-2 = D2 dopamine receptor (human) agonism. HEK293 T-REx D2 cells, calcium flux agonist mode. activation, % at 2 µM. hit rate 0.53% among 340,000;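 active = activation over 3 SD above normal in the single-dose calcium agonist read, cut at about 30% in these data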; note: 0% is about no effect
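Agonism scored from kinetic calcium signal (1 read/sec, 180 s) following compound pin transfer, after a 10 s baseline. Cells: HEK293 Trex line expressing inducible D2 receptor coupled to calcium, dye-loaded after overnight culture at 30 C.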
Starred values were filed as active, the others as inactive. The list is not random: actives were taken first. Their share in the collection is about 2.4%.

`C/C=C\C(=O)Nc1cccc(C2=NOC3(C2)C[C@@H](C(N)=O)N(C(=O)C2(C)CC2)C3)c1` (stereo partly drawn) gave D2 ag-1 -2, D2 PAM-1 11, B2AR arrestin 0%, D2 PAM-2 -7, D2 antag 34* and D2 ag-2 -1.
Screening COc1ccc(S(=O)(=O)Nc2cc3c4c(c2)CC(=O)N4CCC3)cc1 returned D2 ag-1 -2, D2 PAM-1 19, B2AR arrestin -1%, D2 PAM-2 2, D2 antag -4 and D2 ag-2 0.
O=C(c1ccc(F)cc1)N1CCCC(N2CCN(Cc3ccc4c(c3)OCO4)CC2)C1 (stereo not drawn) was read as D2 ag-1 -4, D2 PAM-1 -13, B2AR arrestin 0%, D2 PAM-2 -24, D2 antag -32 and D2 ag-2 4.
`COc1ccc(F)cc1CN1CCN(c2ncnc3scc(-c4ccccc4)c23)CC1` gave D2 ag-1 -1, D2 PAM-1 -4, B2AR arrestin 0%, D2 PAM-2 -7, D2 antag 17 and D2 ag-2 2.
For C/C=C(\C)CN1CCc2cc(OC)c(OC)cc2C1 the results were D2 ag-1 1, D2 PAM-1 31*, B2AR arrestin 0%, D2 PAM-2 -15, D2 antag -5 and D2 ag-2 0.
Screening COc1ccccc1N1CCN(CC(O)c2ccccc2)CC1 (stereo not drawn) returned D2 ag-1 -1, D2 PAM-1 -27, B2AR arrestin 0%, D2 PAM-2 -15, D2 antag -15 and D2 ag-2 1.
NNC(=O)CN1C(c2cccc(Cl)c2)=Nc2ccc(Br)cc2C1c1ccccc1 (stereo not drawn) was read as D2 ag-1 -1, D2 PAM-1 -21, B2AR arrestin 0%, D2 PAM-2 -42, D2 antag 34* and D2 ag-2 1.
Cc1ccc(CN2CCC(C(=O)NCCC(C)C)CC2)o1 was read as D2 ag-1 -2, D2 PAM-1 -4, B2AR arrestin 0%, D2 PAM-2 -30, D2 antag 30* and D2 ag-2 0.
For CCc1noc(C)c1C(=O)NNC(=O)c1ccc(Br)cc1 the results were D2 ag-1 -6, D2 PAM-1 -2, B2AR arrestin 0%, D2 PAM-2 -2, D2 antag 37* and D2 ag-2 0.
Screening COc1cc(C(=O)O/N=C2/C=CC(=O)C(C)=C2C)cc(OC)c1OC returned D2 ag-1 inconclusive, D2 PAM-1 0, B2AR arrestin 0%, D2 PAM-2 72*, D2 antag 5 and D2 ag-2 0.
`O=C(N1CCOCC1)N1CCC(n2nnc3cc(F)ccc32)CC1` gave D2 ag-1 -2, D2 PAM-1 1, B2AR arrestin 0% and D2 PAM-2 -24.
O=C(NCc1ccccc1)c1cccc(NC(=O)C2CCC2)c1 was read as D2 ag-1 -1 and D2 PAM-2 -6.
`Cc1cc(S(=O)(=O)N2CCCCC2CCNC(=O)C(=O)NC2CC2)ccc1F` (stereo not drawn) gave D2 ag-1 1, D2 PAM-1 5, B2AR arrestin 0%, D2 PAM-2 -16, D2 antag 11 and D2 ag-2 0.
`CCNC(=S)NNC(=O)c1csc(C)c1` gave D2 ag-1 -4, D2 PAM-1 10, B2AR arrestin 0%, D2 PAM-2 -9, D2 antag 0 and D2 ag-2 -1.
Screening Cc1ccc2nc(NCC(=O)O)nc(-c3ccccc3)c2c1 returned D2 ag-1 0, D2 PAM-1 1, B2AR arrestin 0%, D2 PAM-2 2, D2 antag -2 and D2 ag-2 0.
`CN(C)c1ccc(-c2nnc(SCC3CCCO3)n2C)cc1` (stereo not drawn) gave D2 ag-1 1, D2 PAM-1 3, B2AR arrestin -1%, D2 PAM-2 -6, D2 antag 32* and D2 ag-2 0.
Cc1ccc(OCC(=O)Nc2sc3c(c2C#N)CCC3)cc1 was read as D2 ag-1 -1, D2 PAM-1 9, B2AR arrestin 0%, D2 PAM-2 -1, D2 antag -11 and D2 ag-2 -1.
Screening COc1ccccc1NC(=O)C1CCN(C(=O)c2ccco2)CC1 returned D2 ag-1 -1, D2 PAM-1 -3, B2AR arrestin 0%, D2 PAM-2 2, D2 antag -2 and D2 ag-2 0.
For N#CCCn1c(SCC(=O)N2CCN(S(=O)(=O)c3ccccc3)CC2)nc2ccccc21 the results were D2 ag-1 -2, D2 PAM-1 -8, B2AR arrestin 0%, D2 PAM-2 11, D2 antag 0 and D2 ag-2 0.
For Cc1ccc(C2C(C(=O)c3cccs3)=C(O)C(=O)N2c2nnc(C)s2)cc1 (stereo not drawn) the results were D2 ag-1 -2, D2 PAM-1 10, B2AR arrestin -1%, D2 PAM-2 1, D2 antag 5 and D2 ag-2 40*.
`CCCCCOc1ccc(C(=O)Nc2ccc(N3CCOCC3)cc2N2CCOCC2)cc1` gave D2 ag-1 -2, D2 PAM-1 78*, B2AR arrestin 0%, D2 PAM-2 -2, D2 antag -12 and D2 ag-2 0.
O=C(NC1CC2CCCC(C1)N2C(=O)NC1CCCCC1)c1ccc(F)cc1 (stereo not drawn) was read as D2 ag-1 -4, D2 PAM-1 1, B2AR arrestin 0%, D2 PAM-2 -25, D2 antag -11 and D2 ag-2 0.
`Cc1cc(NS(=O)(=O)c2ccccc2)c(C)c(Cl)c1O` gave D2 ag-1 10, D2 PAM-1 -3, B2AR arrestin 0%, D2 PAM-2 61*, D2 antag 0 and D2 ag-2 0.
`CCC(C(=O)OCCOCCN(CC)CC)c1ccccc1` (stereo not drawn) gave D2 ag-1 -7, D2 PAM-1 3, B2AR arrestin 0%, D2 PAM-2 -9, D2 antag -3 and D2 ag-2 0.
Screening C/C(N)=C(/C#N)C(=O)CSc1nnc(Nc2ccccc2)s1 returned D2 ag-1 10, D2 PAM-1 22, B2AR arrestin -1%, D2 PAM-2 10, D2 antag 49* and D2 ag-2 -1.
For COc1ccc(/C=C/C(=O)O)cc1COc1cccc(C)c1 the results were D2 ag-1 2, D2 PAM-1 -19, B2AR arrestin 0%, D2 PAM-2 -9, D2 antag 40* and D2 ag-2 0.

Source: PubChem
